ssDAF12 agonist: S. stercoralis DAF-12 activation, primary screen | activation, % at 6.8 µM | AID 652126 | HEK293 ssDAF-12/GRIP1 lit1-tk-luc reporter, luminescence; % of 3 µM dafachronic acid response | hit rate 1% among 370,000;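 active = activation above the mean over all tested compounds plus 3 SD, cut at about 0.9% in these data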
DAX1 inh-1: blocks DAX1 repression of SF-1 activated StAR promoter; hit rate 1.1% among 370,000; inhibition, % at 6.8 µM; HEK293T StAR-luciferase reporter, SF-1/DAX-1 repression relief;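 active = inhibition above the mean over all tested compounds plus 3 SD, cut at about 3.6% in these data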;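 note: higher inhibition means more luminescence from relief of DAX-1 repression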
DAX1 inh-2: inhibitors of human orphan nuclear receptor DAX1 (NR0B1); inhibition, % at 6.75 µM; P51843; HEK293 Gal4-DAX1 luciferase reporter, luminescence; hit rate 0.99% among 340,000;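 active = inhibition above the mean over all tested compounds plus 3 SD, cut at about 4.2% in these data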;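 note: inhibition shows as a rise in luminescence from relieved DAX1 repression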
Target sequence (P51843 207-470 limits assumed): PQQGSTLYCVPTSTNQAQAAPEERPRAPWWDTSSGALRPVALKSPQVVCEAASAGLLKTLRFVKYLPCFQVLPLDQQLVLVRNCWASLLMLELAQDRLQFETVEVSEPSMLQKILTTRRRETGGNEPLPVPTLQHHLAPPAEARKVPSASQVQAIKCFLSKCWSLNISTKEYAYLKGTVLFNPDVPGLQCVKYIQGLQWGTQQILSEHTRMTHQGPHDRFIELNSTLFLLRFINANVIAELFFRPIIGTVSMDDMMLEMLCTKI
hgDAF12 agonist: activates the H. glycines DAF-12 receptor ligand-binding domain | hit rate 1.8% among 370,000 | AID 687014 | HEK293 GAL4-hgDAF12 UAS-luciferase reporter, agonist luminescence; normalized to butyrate control | activation, % at 6.8 µM;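 active = activation above a cutoff set at the mean of all screened compounds plus 3 SD, cut at about 10% in these data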
SMARCA2 act: activators of SMARCA2 function; AID 652017; hit rate 1% among 370,000; activation, % at 9.1 µM; MG213 cells, MMTV-luciferase reporter, dexamethasone, overnight; in the data active = activation above about 7.8%
hcDAF12 agonist: activates DAF-12 receptor from parasite H. contortus; HEK293 hcDAF-12 lit1-tk-luc reporter, luminescence; 0% DMSO, 100% Δ7-dafachronic acid; activation, % at 6.8 µM; hit rate 1.4% among 370,000; AID 652067;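 active = activation above the mean of all tested compounds plus 3 SD, cut at about 5.5% in these data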
Of the large screens only hits and unclear results are named; the others gave an inactive call. Only some compounds are listed: those with a hit (about 4.8% of all), similar ones and a draw of the others.

COc1ccc(NC(=S)Nn2cnnc2)cc1OC	DAX1 inh-2 6.4
COc1ccc(-c2nnn(CC(=O)N3CCN(c4ccc(F)cc4)CC3)n2)cc1	DAX1 inh-2 5.3
COc1ccccc1CC(=O)O/N=C(\N)c1ccccn1	none
CCOc1ccc(CCN2CN(CC)CNC2=S)cc1OCC	DAX1 inh-2 4.9
COc1ccccc1OCc1cc(C(=O)N2CC3C[C@@H]4CC2C[C@H](C3)C4)no1	DAX1 inh-1 3.7, hgDAF12 agonist 12.1
O=C(OCCN1CCN(C2CN(Cc3cn(Cc4ccc([N+](=O)[O-])cc4)nn3)S(=O)(=O)C2)CC1)c1cc2ccccc2o1 (stereo unspecified)	none (no result: DAX1 inh-2)
CC1(C)Cc2c(cnn2-c2ccc(F)cc2)C(NC(=O)C2CCC2)C1 (stereo unspecified)	DAX1 inh-1 4.3
COc1ccc(-n2c(SCC(=O)N(CC(C)C)CC(C)C)nnc2-c2ccncc2)cc1	none (no result: DAX1 inh-2)
CC(=O)N1CCN(C(=O)c2ccc3oc(CCCc4ccccc4)nc3c2)CC1	none
O=[N+]([O-])c1cccc(-c2noc(-c3ccco3)n2)c1	hgDAF12 agonist 12.1
COc1cccc(N(C)C(=O)[C@@H](C)[C@@H](O)c2ccc(C(C)=O)cc2)c1	none (no result: DAX1 inh-2)
COC(=O)[C@]12C[C@H](CC(=O)N3CCOCC3)C(=O)N(Cc3ccc4c(c3)OCO4)C1=C[C@H](C(C)C)O[C@@H]2C1CC1	none (no result: DAX1 inh-2)
O=C(CCc1nc(-c2cccs2)no1)Nc1cnc2ccccc2c1	ssDAF12 agonist 1.7
O=C(c1cccc(C(F)(F)F)c1)N1CC[C@H]2[C@H](CCCN2Cc2ccc(F)cc2)C1	none (no result: DAX1 inh-2)
O=[N+]([O-])c1ccc(/C=N/N2CCCCC2)cc1	DAX1 inh-2 4.4
O=C(NCc1ccco1)c1ccc2c(=O)n(-c3ccccc3)c(=S)[nH]c2c1	DAX1 inh-2 4.9
COc1ccc(-c2cc3nc(CCl)[nH]c(=O)c3s2)cc1	hgDAF12 agonist 12.1, hcDAF12 agonist 5.9
COc1ccc(-n2c(COc3ccc(C)cc3)nnc2SCC(=O)Nc2ccc(S(=O)(=O)Nc3cc(C)nc(C)n3)cc2)cc1	none (no result: DAX1 inh-2)
Cc1cccc2sc(NC(=O)c3ccc(Cl)s3)nc12	ssDAF12 agonist 1.1
Nc1[nH]c(C(=O)c2ccccc2)c(-c2ccc3ccccc3c2)c1C(=O)NCCc1ccc(Cl)cc1	none (no result: DAX1 inh-1, DAX1 inh-2, SMARCA2 act)
C[C@H]1C2CC(OC(=O)Nc3ccc(C(F)(F)F)cc3)C(C2)[C@H]2CCCCN21 (stereo partly specified)	none (no result: DAX1 inh-2)
O=C1C=CC(=O)N1CCCCCCN1C(=O)C=CC1=O	none (no result: DAX1 inh-2)
CC1(C)CC(=O)C=C(c2ccccc2-c2ccc3cc[nH]c3c2)C1=O	none
COc1cccc(NC(=O)Nc2nc(SC(C)(C)C)ns2)c1	none
COc1ccc(/C=N/NC(=O)c2ccncc2)cc1CN1CCOCC1	none
O=C(OCc1ccccc1)c1c(-c2ccccc2)oc2c1C(OCCO)CCC2 (stereo unspecified)	ssDAF12 agonist 1.5 (no result: DAX1 inh-2)
Cc1cccc(Cn2cc(COC(=O)NCC(C)C)nn2)c1	none (no result: DAX1 inh-2)
COc1cc(/C=N/Nc2ccccn2)cc(OC)c1O	none
CNC(=O)CCC(=O)Nc1ccc(C)cc1	DAX1 inh-2 4.7
O=C(O)/C=C\C(=O)Nc1ccccc1C#Cc1ccccc1	hgDAF12 agonist 10
CCCOc1ccc(C(=O)NC(=S)NCc2cccnc2)cc1	none
CCC(=O)Nc1ccc2oc(-c3cccnc3)nc2c1	none
COc1ccc(Nc2cc(C)c3c(O)cccc3n2)cc1	hgDAF12 agonist 11.5
COC(=O)C1CN(CCc2ccccc2)CCS(=O)(=O)N1Cc1ccccc1 (stereo unspecified)	none (no result: DAX1 inh-2)
COc1cnc(-c2ccccn2)[nH]c1=O	none
COCC1CCN(C(=O)c2cc(COc3ccc(F)cc3F)on2)C1 (stereo unspecified)	none
S=C(NCCc1ccccc1)NC1CCCCCC1	hgDAF12 agonist 10.9
ClC(CCN1CCN(Cc2ccccc2)CC1)c1ccccc1 (stereo unspecified)	DAX1 inh-2 5.7

Assay outcomes deposited in PubChem BioAssay by The Scripps Research Institute Molecular Screening Center.
